Measured values: PubChem BioAssay (NCATS)
Records with an inconclusive call do not appear. The source made the active and inactive calls. The call rests on the fitted dose curve; in most records, active means well fitted curve in the direction sought with a large enough effect; inconclusive means small, poorly fitted or top-dose-only effect, or another doubt; inactive means no such curve, though single readings can be large; an effect the other way counts as inactive or inconclusive.

Assays:
[1] = system: CRL-7250; assay: Cytotoxic Profiling of Annotated Libraries Using Quantitative High-Throughput Screening (AID 1296008); conditions: Five cell lines viability, CellTiter-Glo ATP luminescence, 48-72 h; max response: hits give low values; further: nearly all actives have a fitted effect of over 60% in size; further: potency means the concentration at half of the fitted maximal effect; on max response: on the % scale 0 is the no-effect control and ±100 the full control effect
In short: (§1)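 Compounds were pin-transferred onto cells and incubated 48 or 72 hr at 37 degree Celsius, 95% humidity. CellTiter-Glo was added, plates sat 10 min at room temperature, then ATP-coupled luminescence was imaged as the viability read-out.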

[2] = system: HEK293; assay: as above; conditions: Five cell lines viability, CellTiter-Glo ATP luminescence, 48-72 h; max response: hits give low values
In short: as §1

[3] = system: C33A; assay: Primary qHTS to identify gynecologic anti-cancer compounds using libraries of approved drugs and bioactive compounds (AID 1345084); conditions: Gynecologic cancer cell panel viability, ATPlite luminescence, 48 h; series mostly up to 57.5 µM; further: nearly all actives have a fitted effect of over 55% in size; further: potency means the concentration at half of the fitted maximal effect
In short: (§2)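 Cell viability after 48 h drug treatment, ATPlite luminescence readout; five doses.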

[4] = system: CAOV3; assay: as above; conditions: Gynecologic cancer cell panel viability, ATPlite luminescence, 48 h; series mostly up to 57.5 µM
In short: as §2

[5] = system: Es-2; assay: as above; conditions: Gynecologic cancer cell panel viability, ATPlite luminescence, 48 h; series mostly up to 57.5 µM
In short: as §2

[6] = system: HeLa; assay: as above; conditions: Gynecologic cancer cell panel viability, ATPlite luminescence, 48 h; series mostly up to 57.5 µM
In short: as §2

[7] = system: JEG-3; assay: as above; conditions: Gynecologic cancer cell panel viability, ATPlite luminescence, 48 h; series mostly up to 57.5 µM
In short: as §2

[8] = system: PA-1; assay: as above; conditions: Gynecologic cancer cell panel viability, ATPlite luminescence, 48 h; series mostly up to 57.5 µM
In short: as §2

[9] = system: SKOV3; assay: as above; conditions: Gynecologic cancer cell panel viability, ATPlite luminescence, 48 h; series mostly up to 57.5 µM
In short: as §2

[10] = system: NIH3T3; assay: Cytotoxic Profiling of Annotated Libraries Using Quantitative High-Throughput Screening (AID 1296008); conditions: Five cell lines viability, CellTiter-Glo ATP luminescence, 48-72 h; max response: hits give low values; further: nearly all actives have a fitted effect of over 60% in size; further: potency means the concentration at half of the fitted maximal effect; on max response: on the % scale 0 is the no-effect control and ±100 the full control effect
In short: as §1

[11] = system: CASKI; assay: Primary qHTS to identify gynecologic anti-cancer compounds using libraries of approved drugs and bioactive compounds (AID 1345084); conditions: Gynecologic cancer cell panel viability, ATPlite luminescence, 48 h; series mostly up to 57.5 µM; further: nearly all actives have a fitted effect of over 55% in size; further: potency means the concentration at half of the fitted maximal effect
In short: as §2

[12] = system: Hek293T; assay: as above; conditions: Gynecologic cancer cell panel viability, ATPlite luminescence, 48 h, control line for the selectivity index; series mostly up to 57.5 µM
In short: as §2

[13] = system: OV90; assay: as above; conditions: Gynecologic cancer cell panel viability, ATPlite luminescence, 48 h; series mostly up to 57.5 µM
In short: as §2

[14] = system: HaCat; assay: Cytotoxic Profiling of Annotated Libraries Using Quantitative High-Throughput Screening (AID 1296008); conditions: Five cell lines viability, CellTiter-Glo ATP luminescence, 48-72 h; max response: hits give low values; further: nearly all actives have a fitted effect of over 60% in size; further: potency means the concentration at half of the fitted maximal effect; on max response: on the % scale 0 is the no-effect control and ±100 the full control effect
In short: as §1

[15] = system: KB-3-1; assay: as above; conditions: Five cell lines viability, CellTiter-Glo ATP luminescence, 48-72 h; max response: hits give low values
In short: as §1

[16] = system: HACAT; assay: qHTS assay to identify novel small-molecules to repurpose for Merkel cell carcinoma treatment (AID 1296009); conditions: MCC and control cell lines, CellTiter-Glo viability, 72 h; at 44.8 µM (top of the series) unless noted; further: nearly all actives have a fitted effect of over 60% in size
In short: (§3)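 qHTS format: cells treated with library compounds in DMSO across 8 (NPC) or 11 (MIPE) concentrations. Readout after 72 hr at 37 degree celsius was CellTiter-Glo luminescence.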

[17] = system: NIH3T3; assay: as above; conditions: MCC and control cell lines, CellTiter-Glo viability, 72 h; series mostly up to 44.8 µM
In short: as §3

Cn1ncc(Cl)c1-c1cc(C(=O)N[C@H](CN)Cc2ccc(F)c(F)c2)sc1Cl
active: Potency [2] 1.3 µM | Potency [3] 5.62 µM | Potency [9] 14.1 µM
inactive: max response [1] -4.08% | Potency [4] | Potency [5] | Potency [6] | Potency [7] | Potency [8]

CC1CCC/C=C/C(=O)c2c(O)cc(O)cc2CC(=O)O1 (stereo unspecified)
inactive: Potency [11]
active: Potency [1] 7.31 µM | Potency [2] 4.11 µM | Potency [10] 14.6 µM | Potency [3] 11.2 µM | Potency [12] 14.1 µM | Potency [7] 14.1 µM | Potency [8] 5.62 µM | Potency [9] 22.4 µM

C=C1C(=O)O[C@@H]2[C@H]1CC(=O)[C@H](C)[C@@](O)(C(=O)/C=C/C)[C@H]2OC(=O)C(C)CC (stereo partly specified)
inactive: Potency [6] | Potency [7] | Potency [13]
active: Potency [1] 7.18 µM | Potency [2] 2.86 µM | Potency [10] 4.04 µM | Potency [11] 10 µM | Potency [12] 10 µM | Potency [8] 11.2 µM

COCC(=O)NC/C=C/c1ccc2ncnc(Nc3ccc(Oc4ccc(C)nc4)c(C)c3)c2c1
active: Potency [1] 9.2 µM | Potency [2] 14.6 µM | Potency [9] 31.6 µM
inactive: Potency [3] | Potency [5] | Potency [6] | Potency [12] | Potency [7] | Potency [13] | Potency [8]

CCC(C)CC(=O)OC1C(=O)C(CO)=CC(O)C1C(C)C (stereo unspecified)
active: Potency [1] 18.4 µM | Potency [2] 8.2 µM | Potency [3] 31.6 µM | Potency [4] 28.2 µM | Potency [11] 28.2 µM | Potency [8] 31.6 µM

COc1cc(C(N)=O)nc(-c2ccccn2)c1O
inactive: max response [1] -12.9% | max response [2] -3.89% | max response [10] -4.41% | Potency [3] | Potency [5] | Potency [6] | Potency [12] | Potency [7] | Potency [13] | Potency [8] | Potency [9]

C=C1C(=O)OC2/C=C(\COC(C)=O)CC/C=C(\C=O)CC(OC(=O)CC(C)C)C12 (stereo unspecified)
active: Potency [1] 7.96 µM | Potency [2] 2.82 µM | Potency [12] 8.91 µM
inactive: Potency [11] | Potency [6]

COc1cc2c(cc1OC(C)C)[C@H](c1ccc(Cl)cc1)N(c1ccc(N(C)CC3CCC(N4CCN(C)C(=O)C4)CC3)cc1)C(=O)C2 (stereo partly specified)
active: Potency [1] 18.4 µM | Potency [8] 11.2 µM
inactive: max response [2] -97.2% | Potency [3] | Potency [4] | Potency [11] | Potency [5] | Potency [6] | Potency [12] | Potency [7] | Potency [13] | Potency [9]

C[C@H](Nc1ncnc2nc[nH]c12)c1cc2cccc(Cl)c2c(=O)n1-c1ccccc1
inactive: max response [1] -26.4% | max response [2] -90.1% | Potency [4] | Potency [5] | Potency [6] | Potency [7] | Potency [13]
active: Potency [10] 4.61 µM

CC1OC(=O)C[C@@H]2C(C(=O)O)=CO[C@@H](O[C@H]3O[C@H](CO)[C@@H](O)[C@H](O)[C@H]3O)[C@H]12 (stereo partly specified)
inactive: max response [1] -4.73% | outcome [14] | outcome [15] | outcome [10] | outcome [16] | Potency [17] | Potency [3] | Potency [4] | Potency [11] | Potency [5] | Potency [6] | Potency [12] | Potency [7] | Potency [13] | Potency [8]

O=C(NO)c1cnc(N2CCN(S(=O)(=O)c3ccc4ccccc4c3)CC2)nc1
active: Potency [1] 7.96 µM | Potency [10] 2.24 µM | Potency [13] 3.98 µM
inactive: max response [2] -106% | Potency [4]

OC1C=C2C3CN(Cc4cc5c(cc43)OCO5)C2CC1O (stereo unspecified)
inactive: Potency [4] | Potency [11] | Potency [7]
active: Potency [1] 8.2 µM | Potency [2] 6.51 µM | Potency [5] 25.1 µM | Potency [12] 8.91 µM | Potency [8] 14.1 µM

c1ccc(-c2ccc(CNc3nc(-c4ccccn4)nnc3-c3ccccc3)cc2)cc1
active: Potency [1] 5.8 µM | Potency [2] 5.17 µM | Potency [10] 3.66 µM | Potency [3] 12.6 µM | Potency [11] 11.2 µM | Potency [5] 17.8 µM | Potency [13] 7.08 µM | Potency [9] 12.6 µM
inactive: Potency [7]

CC1CCCC[C@H]2C(=O)C=C[C@H](O)[C@@H]2CC(=O)O1 (stereo partly specified)
inactive: Potency [11]
active: Potency [1] 8.2 µM | Potency [2] 1.64 µM | Potency [10] 18.4 µM | Potency [3] 20 µM | Potency [5] 10 µM | Potency [12] 15.8 µM | Potency [8] 10 µM | Potency [9] 3.55 µM

CN(C)CCOC(C)(c1ccccc1)c1ccc(Cl)cc1 (stereo unspecified)
active: Potency [1] 25.9 µM | Potency [2] 20.6 µM
inactive: Potency [3] | Potency [4] | Potency [11] | Potency [5] | Potency [6] | Potency [12] | Potency [7] | Potency [13] | Potency [8]

Nc1ncnc2c1nc(Cl)n2C1OC2COP(=O)(O)OC2C1O (stereo unspecified)
active: Potency [1] 6.51 µM | Potency [2] 1.64 µM | Potency [10] 5.8 µM | Potency [3] 7.94 µM | Potency [5] 10 µM | Potency [6] 11.2 µM | Potency [12] 10 µM | Potency [7] 15.8 µM | Potency [8] 8.91 µM

Cn1nc(-c2ccc(C(F)(F)F)cc2)nc2c(=O)n(C)c(=O)nc1-2
active: Potency [1] 14.6 µM | Potency [2] 6.51 µM | Potency [10] 1.3 µM | Potency [4] 10 µM | Potency [5] 15.8 µM | Potency [6] 20 µM | Potency [7] 10 µM | Potency [8] 5.01 µM | Potency [9] 17.8 µM

O=C1Nc2nc(-c3c(O)cccc3OCC3CC3)cc([C@@H]3CCCNC3)c2CO1
active: Potency [2] 20.6 µM
inactive: max response [1] -29.4% | Potency [6] | Potency [7]

CCOC(=O)CCNc1cc(N2CCc3ccccc3CC2)nc(-c2cccnc2)n1
inactive: outcome [1] | outcome [14] | outcome [15] | outcome [10] | outcome [16] | Potency [17] | Potency [3] | Potency [4] | Potency [11] | Potency [5] | Potency [6] | Potency [12] | Potency [7] | Potency [13] | Potency [8]

COC(=O)CC1OC(C)C2=C(O)c3c(O)cccc3C(=O)C23OC13 (stereo unspecified)
active: Potency [1] 4.04 µM | Potency [2] 2.86 µM | Potency [3] 12.6 µM | Potency [4] 3.55 µM | Potency [5] 10 µM | Potency [12] 10 µM | Potency [13] 10 µM | Potency [8] 3.98 µM
